The assay has as its target T1, CRBN, Q96SW2.
T1 chain: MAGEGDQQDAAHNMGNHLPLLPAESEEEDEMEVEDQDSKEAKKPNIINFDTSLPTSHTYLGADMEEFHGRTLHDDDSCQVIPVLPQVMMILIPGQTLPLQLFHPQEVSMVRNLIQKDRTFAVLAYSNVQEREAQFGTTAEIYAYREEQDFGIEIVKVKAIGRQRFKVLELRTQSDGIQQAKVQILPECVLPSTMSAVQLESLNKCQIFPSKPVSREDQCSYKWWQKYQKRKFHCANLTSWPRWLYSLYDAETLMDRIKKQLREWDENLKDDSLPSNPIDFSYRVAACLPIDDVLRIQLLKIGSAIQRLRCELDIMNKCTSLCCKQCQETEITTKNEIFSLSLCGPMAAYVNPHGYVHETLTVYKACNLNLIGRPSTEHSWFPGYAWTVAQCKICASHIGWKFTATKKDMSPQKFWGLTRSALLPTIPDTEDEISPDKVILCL
As to the kind of experiment: log2 fold change of degron read counts, EGFP-low vs EGFP+ sorted cells (limma voom), compound-induced degradation; higher = more compound-induced degradation of the degron-EGFP fusion; degrons are variants of IKZF1/3 zinc finger 2; compound dose not given here. The following applies: Jurkat, 18 h.

Where [1] appears, read: compound: compound 19 (5-tert-butyl-thalidomide).
[2] abbreviates: compound: compound 22 (5-morpholino-thalidomide).
Where [3] appears, read: compound: compound 33 (diphenyl IMiD analogue).

The full ranking holds about 8,300 sequences; the median of “log2 fold change of degron read counts, EGFP-low vs EGFP+ sorted cells (limma voom), compound-induced degradation” is about -1.1, and the highest 2% start at about 3.2. The full list was thinned out, with the highest values kept by preference.
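Also: pooled lentiviral library of zinc finger degron-EGFP fusions in mCherry-positive Jurkat cells, FACS-sorted after compound exposure, with degron abundance counted by next-generation sequencing.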

With FNCDVCGAHFTQKGNLLRHIKL [46F_47N_49D_50V_52G_53A_54H_55F_67L_, Q9UKT9], the “log2 fold change of degron read counts” value reads like this: under setting [1], -0.166; under setting [2], -1.87; under setting [3], -1.95; (compound: thalidomide) -2.36.

Take FLCPQCGAPFTQKGNLLRHIKL [46F_47L_49P_50Q_52G_53A_54P_55F_67L_, Q9UKT9]: the “log2 fold change of degron read counts” value under setting [1] is -1.51, the “log2 fold change of degron read counts” value under setting [2] is -0.398, the “log2 fold change of degron read counts” value under setting [3] came to 0.89 and the “log2 fold change of degron read counts” value (compound: thalidomide) was 0.718.

On to LRCNQCGFVCTQKGNLLRHIKL [46L_47R_49N_50Q_52G_53F_54V_55C_67L_, Q9UKT9], for which the “log2 fold change of degron read counts” value reads like this: under setting [1], -1.27; under setting [2], -2.74; under setting [3], -1.29; (compound: thalidomide) -1.39.

For FGCEICGAFFTQKGNLLRHIKL [46F_47G_49E_50I_52G_53A_54F_55F_67L_, Q9UKT9], the “log2 fold change of degron read counts” value runs as follows: under setting [1], 2.48; under setting [2], 1.05; under setting [3], 2.58; (compound: thalidomide) 0.0705.

FECPVCGADFTQKGNLLRHIKL [46F_47E_49P_50V_52G_53A_54D_55F_67L_, Q9UKT9]: the “log2 fold change of degron read counts” value was -1.59 under setting [1], -1.56 under setting [2], 2.05 under setting [3] and 2.24 (compound: thalidomide).

FHCEVCGAQFTQKGNLLRHIKL [46F_47H_49E_50V_52G_53A_54Q_55F_67L_, Q9UKT9]: the “log2 fold change of degron read counts” value by setting is: under setting [1], 1.71; under setting [2], 2.6; under setting [3], 1.97; (compound: thalidomide) 0.794.

Take FDCEVCGAQFTQKGNLLRHIKL [46F_47D_49E_50V_52G_53A_54Q_55F_67L_, Q9UKT9]: the “log2 fold change of degron read counts” value by setting is: under setting [1], 1.45; under setting [2], 0.572; under setting [3], -0.0193; (compound: thalidomide) 1.19.

Turning to FSCEVCGAQFTQKGNLLRHIKL [46F_47S_49E_50V_52G_53A_54Q_55F_67L_, Q9UKT9], the “log2 fold change of degron read counts” value is, setting by setting: under setting [1], 2.77; under setting [2], 2.35; under setting [3], 1.32; (compound: thalidomide) 1.33.

Consider FRCEVCGAQFTQKGNLLRHIKL [46F_47R_49E_50V_52G_53A_54Q_55F_67L_, Q9UKT9], for which the “log2 fold change of degron read counts” value is 0.18 under setting [1], 0.339 under setting [2], 1.48 under setting [3] and 1.56 (compound: thalidomide).

FACEVCGAQFTQKGNLLRHIKL [46F_47A_49E_50V_52G_53A_54Q_55F_67L_, Q9UKT9]: the “log2 fold change of degron read counts” value is, setting by setting: under setting [1], 3.49; under setting [2], 2.06; under setting [3], 0.981; (compound: thalidomide) 0.73.

For the sequence FYCEVCGAQFTQKGNLLRHIKL [46F_47Y_49E_50V_52G_53A_54Q_55F_67L_, Q9UKT9], the “log2 fold change of degron read counts” value amounted to 3.53 under setting [1], 3.57 under setting [2], 2.99 under setting [3] and 1.94 (compound: thalidomide).

Take FNCEVCGAQFTQKGNLLRHIKL [46F_47N_49E_50V_52G_53A_54Q_55F_67L_, Q9UKT9]: the “log2 fold change of degron read counts” value is 2.48 under setting [1], 1.07 under setting [2], 0.414 under setting [3] and 0.334 (compound: thalidomide).

As to FWCEVCGAQFTQKGNLLRHIKL [46F_47W_49E_50V_52G_53A_54Q_55F_67L_, Q9UKT9], the “log2 fold change of degron read counts” value under setting [1] is 3.44, the “log2 fold change of degron read counts” value under setting [2] was found to be 3.79, the “log2 fold change of degron read counts” value under setting [3] turned out to be 2.82 and the “log2 fold change of degron read counts” value (compound: thalidomide) turned out to be 2.03.

Consider FICEVCGAQFTQKGNLLRHIKL [46F_47I_49E_50V_52G_53A_54Q_55F_67L_, Q9UKT9], for which the “log2 fold change of degron read counts” value is -0.278 under setting [1], 2.8 under setting [2], 2.99 under setting [3] and 2.69 (compound: thalidomide).

In the case of FVCEVCGAQFTQKGNLLRHIKL [46F_47V_49E_50V_52G_53A_54Q_55F_67L_, Q9UKT9], the “log2 fold change of degron read counts” value under setting [1] stood at 0.146, the “log2 fold change of degron read counts” value under setting [2] is 2.74, the “log2 fold change of degron read counts” value under setting [3] is 2.92 and the “log2 fold change of degron read counts” value (compound: thalidomide) worked out at 2.99.

In the case of FECEVCGAQFTQKGNLLRHIKL [46F_47E_49E_50V_52G_53A_54Q_55F_67L_, Q9UKT9], the “log2 fold change of degron read counts” value is -0.548 under setting [1], -1.16 under setting [2], 1.28 under setting [3] and 2.29 (compound: thalidomide).

On to FQCEVCGAQFTQKGNLLRHIKL [46F_47Q_49E_50V_52G_53A_54Q_55F_67L_, Q9UKT9], for which the “log2 fold change of degron read counts” value reads like this: under setting [1], 0.659; under setting [2], 2.56; under setting [3], 2.21; (compound: thalidomide) 3.77.

Consider FTCNQCGALFTQKGNLLRHIKL [46F_47T_49N_50Q_52G_53A_54L_55F_67L_, Q9UKT9], for which the “log2 fold change of degron read counts” value is, setting by setting: under setting [1], -2.64; under setting [2], -2.95; under setting [3], -1.35; (compound: thalidomide) -2.16.

As to FRCEICGRWFTQKGNLLRHIKL [46F_47R_49E_50I_52G_53R_54W_55F_67L_, Q9UKT9], the “log2 fold change of degron read counts” value under setting [1] was -2.31, the “log2 fold change of degron read counts” value under setting [2] was -2.38, the “log2 fold change of degron read counts” value under setting [3] is -1.89 and the “log2 fold change of degron read counts” value (compound: thalidomide) stood at 0.776.

Consider FFCPICGHAFTQKGNLLRHIKL [46F_47F_49P_50I_52G_53H_54A_55F_67L_, Q9UKT9], for which the “log2 fold change of degron read counts” value is, setting by setting: under setting [1], -0.981; under setting [2], -1.5; under setting [3], -0.604; (compound: thalidomide) -1.29.

Turning to FHCNQCGACFTQKGNLLRHIKL [46F_47H_49N_50Q_52G_53A_54C_55F_67L_, Q9UKT9], the “log2 fold change of degron read counts” value reads like this: under setting [1], -1.49; under setting [2], -1.87; under setting [3], -1.86; (compound: thalidomide) -2.37.

As to LRCNQCGFLCTQKGNLLRHIKL [46L_47R_49N_50Q_52G_53F_54L_55C_67L_, Q9UKT9], the “log2 fold change of degron read counts” value is, setting by setting: under setting [1], -1.18; under setting [2], -1.92; under setting [3], -1.55; (compound: thalidomide) -1.3.

With FLCSVCGHVFTQKGNLLRHIKL [46F_47L_49S_50V_52G_53H_54V_55F_67L_, Q9UKT9], the “log2 fold change of degron read counts” value is, setting by setting: under setting [1], -2.42; under setting [2], -2.11; under setting [3], -2.5; (compound: thalidomide) -2.18.

FFCEQCGAAFTQKGNLLRHIKL [46F_47F_49E_50Q_52G_53A_54A_55F_67L_, Q9UKT9]: the “log2 fold change of degron read counts” value runs as follows: under setting [1], 0.842; under setting [2], 1.01; under setting [3], 0.32; (compound: thalidomide) -1.11.

In the case of FTCNQCGAMFTQKGNLLRHIKL [46F_47T_49N_50Q_52G_53A_54M_55F_67L_, Q9UKT9], the “log2 fold change of degron read counts” value under setting [1] was -2.5, the “log2 fold change of degron read counts” value under setting [2] was -2.41, the “log2 fold change of degron read counts” value under setting [3] is -1.29 and the “log2 fold change of degron read counts” value (compound: thalidomide) was -1.58.

For the sequence FWCPQCGARFTQKGNLLRHIKL [46F_47W_49P_50Q_52G_53A_54R_55F_67L_, Q9UKT9], the “log2 fold change of degron read counts” value reads like this: under setting [1], 0.926; under setting [2], 3.08; under setting [3], 0.0765; (compound: thalidomide) 0.0591.

For the sequence FFCEVCGAQFTQKGNLLRHIKL [46F_47F_49E_50V_52G_53A_54Q_55F_67L_, Q9UKT9], the “log2 fold change of degron read counts” value is 3.36 under setting [1], 3.6 under setting [2], 2.42 under setting [3] and 1.89 (compound: thalidomide).

For the sequence FGCEVCGAQFTQKGNLLRHIKL [46F_47G_49E_50V_52G_53A_54Q_55F_67L_, Q9UKT9], the “log2 fold change of degron read counts” value reads like this: under setting [1], 3.18; under setting [2], 2.36; under setting [3], 1.12; (compound: thalidomide) 0.866.

For the sequence FTCEVCGAQFTQKGNLLRHIKL [46F_47T_49E_50V_52G_53A_54Q_55F_67L_, Q9UKT9], the “log2 fold change of degron read counts” value runs as follows: under setting [1], -0.192; under setting [2], 2.19; under setting [3], 2.27; (compound: thalidomide) 2.79.

The values above are taken from the supplement of paper PMC12645437, “Orthogonal IMiD-Degron Pairs Induce Selective Protein Degradation in Cells” (ACS Chemical Biology, 2025).
